The campaign covered roughly 48,000 compounds. About 13,000 (27%) showed an effect of 50% or more. The list shows a part of the results.
Each compound was assayed on Wolbachia pipientis (assay: Anti-Wolbachia Cell-Based Screen). Conditions: 5 µM.
Type: functional
Set-up: scale not given: in the data most compounds retested in dose-response had high values

| Compound | Percent Effect |
| --- | --- |
| COCCn1cnc(-c2nc(C(=O)N3CCOCC3)c3ccccn23)c1 | -9.685% |
| Nc1cc2c(nn1)CCN(C(=O)CC1CCCC1)C2 | -4.566% |
| O=C(O)C(F)(F)F.O=C(c1c[nH]cn1)N1CCC(F)(F)C2(CCN(c3cnccn3)C2)C1 (stereo unspecified) | -14.15% |
| O=C(NC1CCCC1)N1CCCCC1c1nc(C2CC2)no1 (stereo unspecified) | 105.7% |
| Cc1cc(C(F)(F)F)nc(N2CCN(Cc3nccn3C)CC2)n1 | -22.48% |
| Cc1nc(N2CCOCC2)nc(C)c1NC(=O)Cc1ccc(Cl)cc1 | -11.2% |
| Nc1ccc(C(=O)N2CCCC(c3nccn3Cc3cscn3)C2)cn1 (stereo unspecified) | -28.34% |
| CC(c1ncc(C(C)(C)C)o1)N1CCN(c2ccncc2)CC1 (stereo unspecified) | -9.491% |
| Cc1cc(Cl)ccc1-n1ncc(C(=O)NCC2COC(C)(C)O2)c1N (stereo unspecified) | 154.2% |
| Cc1nnc(CN(Cc2ccccc2Br)C2CC2)o1 | -0.8138% |
| COc1cc2c(cc1CNCc1cccnc1OC)OC(C)C2 (stereo unspecified) | 4.577% |
| CC(CC(=O)NS(C)(=O)=O)C1CCCCC1 (stereo unspecified) | 81.01% |
| Cc1ncsc1CN1C[C@H](C(=O)N2CCCO2)[C@@H]2CCO[C@@H]2C1.O=C(O)C(F)(F)F.O=C(O)C(F)(F)F | -11.3% |
| CC(C)Cc1cc(NC(=O)c2ccc[nH]2)n(C)n1 | 5.511% |
| CCc1csc(C2CCCN(C(=O)c3ccc4[nH]nnc4c3)C2)n1 (stereo unspecified) | 100.2% |
| O=C(O)C(F)(F)F.O=C1NC2(CCN(C(=O)N3CCOCC3)CC2)CC1c1cccnc1 (stereo unspecified) | 179.1% |
| Cc1oc(C(=O)Nc2ccccc2F)cc1S(N)(=O)=O | 99.25% |
| C1CN(c2nc3c(c(NC4CC4)n2)CN(CC2CCOC2)CC3)CCO1 (stereo unspecified) | -9.007% |
| CC(=O)NCC1CCN(c2cc(C(C)C)nc3ccnn23)CC1 | -0.4994% |
| O=S(=O)(c1ccc(C(F)(F)F)cc1)N1CCC(OCc2ccccn2)C1 (stereo unspecified) | -13.15% |
| CN1C(=O)CCc2cc(NC(=O)C3CCCC3)ccc21 | -13.79% |
| Cc1nc(-c2cc(Cl)cc3c2OC(CN)C3)c[nH]1 (stereo unspecified) | -15.93% |
| OCC1CCCCN1CCn1ccnc1-c1nc2ccccc2[nH]1 (stereo unspecified) | 1.292% |
| CCN(CC1CCOC1)S(=O)(=O)Cc1cc(Cl)ccc1OC (stereo unspecified) | -20.98% |
| Cc1ccc(CCNC(=O)N2CCC(Cc3cnn(C)c3)C2)cn1 (stereo unspecified) | 129.7% |
| Cn1ccnc1CN1CCC2(CC1)Cc1ccccc1CNC2=O.O=C(O)C(F)(F)F | 103.5% |

| Compound | Percent Effect |
| --- | --- |
| CN1CCN(Cc2ccccc2Oc2cncc(C(N)=O)n2)CC1 | 7.262% |
| CC(Sc1nnc(C2CC2)n1CC(N)=O)c1ccc(Cl)cc1 (stereo unspecified) | 0.3539% |
| CN(C)Cc1ccc(C2CCCCN2C(=O)c2cc(C3CC3)n[nH]2)cc1 (stereo unspecified) | 2.856% |
| Cc1nccnc1N1C[C@H](NC(=O)CNS(C)(=O)=O)[C@@H](C2CC2)C1 | -53.3% |
| O=C(Cn1cc(I)cn1)N1CCc2ccccc2C1 | 13.89% |
| COCC(=O)Nc1cnc(N2CCN(c3ccccc3)CC2)nc1 | -8.386% |
| O=C(NC1CCN(c2snc3ccccc23)CC1)C1CCC1 | 9.197% |
| CCCc1cc(=O)[nH]c2nnc(SCC(=O)OCC)n12 | 11% |
| CC1Oc2ccc(S(=O)(=O)NCCCn3ccnc3)cc2NC1=O (stereo unspecified) | -3.003% |
| CCN(CC)C(CNCc1ccc(OC)c(F)c1)c1ccco1 (stereo unspecified) | 3.453% |
| CC(=O)NCCCSC1CCN(c2c(F)cccc2F)C1=O (stereo unspecified) | 8.134% |
| CC(=O)Nc1nc(C(=O)NCCOc2cccc(C)c2)cs1 | 7.237% |
| CCc1cc(N2CCC(NCCSc3nnnn3C)CC2)nc(C)n1 | 4.673% |
| N#Cc1ccc(CN2CC3(CCCCN3c3cccnc3)CC2=O)cc1.O=C(O)C(F)(F)F (stereo unspecified) | -4.907% |
| CCc1nc(C2CCCN2C(=O)c2c[nH]c(C)n2)no1 (stereo unspecified) | -5.998% |
| Cc1ccc(CN2CCC[C@]3(C(=O)O)CN(CC4CC4)C[C@@H]3C2)s1.O=C(O)C(F)(F)F.O=C(O)C(F)(F)F | 98.43% |
| Cc1noc(C)c1CNC(=O)Nc1ccc(N2CCOC(C)C2)cc1 (stereo unspecified) | 95.8% |
| COc1cccc2cc(CNC(C)(C)C(=O)N3CCC(O)CC3)oc12 | -3.796% |
| CCOCC1CCCN(C(=O)NCc2ccc(-c3ccn[nH]3)cc2)C1 (stereo unspecified) | 107.6% |
| Cc1cnc(CN(C)C2CCN(CC(=O)Nc3nncs3)C2)o1.O=C(O)C(F)(F)F (stereo unspecified) | 3.209% |
| CSCC[C@@H](CO)Nc1ccc(-c2nc(-c3ccccc3C)no2)cn1 | 8.283% |
| COC(=O)C(C)(C)NC(=O)C1CC(=O)N(CC(C)C)C1 (stereo unspecified) | 100.8% |
| OCCNc1nccc(-c2cn3nccc3nc2C2CCCCC2)n1 | 109.1% |
| CC(C)Oc1cccc(C(=O)C2CCCN(C(=O)c3ccoc3)C2)c1 (stereo unspecified) | 9.263% |
| CN(Cc1ccc(C2CC(=O)Nc3cc4[nH]ncc4cc32)o1)S(C)(=O)=O (stereo unspecified) | 6.583% |

Source: ChEMBL document CHEMBL3988442, “University of Dundee, Small-Polar-MMV Screening Library” (2021)
